Assay results from PubChem BioAssay (NCI).
Compounds without any hit were thinned out: in the full panel of roughly 83,000, 20% have a hit.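 Compound tested at a single concentration for 48 hours in 96-well plates; a percent growth value below 10 was scored as active.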 Unmarked numbers belong to inactive results. The source made the active and inactive calls.

These compounds were tested on HL-60(TB) leukemia (assay: NCI-60 one-dose screen, 48 h (100 = growth as untreated, 0 = no growth, -100 = all killed)). Details: 10 µM unless noted.

Row | SMILES | growth
1 | Nc1c(C(=O)Nc2cccc(C(F)(F)F)c2)sc2nc3c(cc12)C(O)CCC3 (stereo not given) | -0.216% (active)
2 | Cc1ccc2[nH]cc(-c3nc(-c4cn(C)c5ncccc45)cs3)c2c1 | 63.7%
3 | CN(C)c1ccc(/C=C/c2ccnc3ccccc23)cc1 | 12.6%
4 | O=C(Nc1ccccc1)OCC1OCOC(COC(=O)Nc2ccccc2)C1OC(=O)Nc1ccccc1 (stereo not given) | 122%
5 | Cc1cccc([N+](=O)[O-])c1I | 143%
6 | Cc1ccc(-c2nc(SCC(=O)Nc3nc(-c4ccc(Cl)cc4)cs3)[nH]c(=O)c2C#N)cc1 | 111%
7 | CN(C)c1ccc(/C=C(\C#N)c2nc3ccccc3n2C)cc1 | 1.21% (active)
8 | CCOC(=O)C1=CSC2=NC3=C(CCC/C3=C\c3ccc(Cl)cc3)C(c3ccc(Cl)cc3)N12 (stereo not given) | 79.7%
9 | NCCCNc1nc2ccccc2c2c(=O)c3cc(F)cc(F)c3sc12 | 61.2%
10 | COc1cccc(NC(=O)c2sc3nc4c(cc3c2N)CN(Cc2ccccc2)CC4)c1 | 50.1%
11 | Nc1nc(N)c2c(n1)NC(c1ccc3c(c1)OCO3)CC(c1cccc(Nc3ccncc3)c1)=N2 (stereo not given) | 57%
12 | C/C(=C(\c1ccc(OCCN2CCOCC2)cc1)c1ccc(OC(=O)C2CCCCC2)cc1)c1ccc(Cl)cc1 | 96.4%
13 | O=C1C(=O)N(Cc2ccc(-c3ccccc3)cc2)c2ccc(OC(F)(F)F)cc21 | 17.7%
14 | COc1ccc(/C=N/NC(N)=S)c(OC)n1 | 93.4%
15 | Cc1nc(Nc2cn[nH]c2C(=O)Nc2ccc(CN3CCN(C)CC3)cc2)c2ccsc2n1 | 113%
16 | CCOC(=O)n1cnc2c(Cl)ncnc21 | 106%
17 | CC(C)[C@@]12C[C@@H](OC(=O)COC(=O)c3ccccc3)[C@@](C)(O1)[C@@H]1CC[C@@H](C)[C@H]1[C@@H]2OC(=O)/C=C/c1ccccc1 | 94.5%
18 | CC/C(=N\N=C(/CC)c1ccc(Br)cc1)c1ccc(Br)cc1 | 124%
19 | O=C1C=CC(n2cc(F)c(=O)[nH]c2=O)O1 (stereo not given) | 45.3%
20 | Cc1ccncc1C(=O)O | 106%
21 | Clc1ccc(C2CC(c3cccc(Nc4ccncc4)c3)=NN2c2ccccc2)cc1 (stereo not given) | -38.6% (active)
22 | CN1C(=O)C(C2=NNC(c3ccccc3C(=O)O)C2)C(=O)N(C)C1=O (stereo not given) | 95.5%
23 | COc1cccc(-c2nn(-c3ccccc3)cc2-c2ccnc(N3CCOCC3)c2)c1 | 44.9%
24 | CCN(CC)c1ccc(C(=C2C=CC(=[N+](CC)Cc3cccc(S(=O)(=O)O)c3)C=C2)c2ccc(N(CC)Cc3cccc(S(=O)(=O)O)c3)cc2)cc1 | -22.2% (active)
25 | CN(C)CC/C=C1\c2ccccc2Sc2ccc(Cl)cc21 | 94.2%
